FAS TE block: FAS thioesterase domain inhibitors, primary screen, biochemical, fluorescence intensity, uHTS; Fatty acid synthase (Homo sapiens), P49327; recombinant FAS-TE, OMFH fluorogenic substrate, fluorescence endpoint; inhibition, % at 15 µM; hit rate 0.67% among 360,000;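 active = compounds whose normalised, plate-corrected inhibition of enzyme fluorescence in the single-dose primary screen is 50% or more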;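 note: 0% = DMSO with enzyme and 100% = substrate without enzyme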
NadD inh: inhibitors of S. aureus NadD, primary screen, biochemical, colorimetric, uHTS | hit rate 0.78% among 360,000 | inhibition, % at 20 µM | purified NadD enzyme, colorimetric absorbance read-out | AID 602399, 2012; in the data active = inhibition above about 26%
rCAG binder: binders of r(CAG) RNA repeats, primary screen, biochemical, fluorescence; AID 651821, 2012; hit rate 1.3% among 370,000; inhibition, % at 3 µM; r(CAG) RNA repeat, TO-PRO-1 dye displacement fluorescence;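 active = inhibition above the plate cutoff, the mean of all test compounds on that plate plus 3 SD, cut at about 35% in these data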;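 note: 0% = DMSO alone and 100% = 100 µM mitoxantrone as full dye displacement; higher means more dye released from RNA so lower well fluorescence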
GRIN3A LBD mod: binders of NR3A ligand-binding domain, primary screen, biophysical, differential scanning fluorimetry, uHTS | Glutamate receptor ionotropic, NMDA 3A (GRIN3A) ligand-binding domain | NR3A LBD differential scanning fluorimetry, Tm shift; 0% = protein alone, 100% = glycine-bound protein | Tm shift relative to glycine control, % at 25 µM | hit rate 2.5% among 340,000 | AID 1259313, 2017;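 active = melting temperature shift of at least 10% of the positive control shift, at one fixed dose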
Starred values were filed as active, the others as inactive; nt = not tested or not shown. In the library only some 4.3% were active in any assay of this set; here they are far more common.

SMILES | FAS TE block | NadD inh | rCAG binder | GRIN3A LBD mod
O=C(COC(=O)c1ccc(O)cc1)Nc1ccc(Cl)cc1C(=O)c1ccccc1 | 32.0 | -0.8 | 8.2 | 17.9*
O=c1[nH]c(=O)n(Cc2ccc(F)cc2)c(O)c1C=NCCN1CCCCC1 | -8.1 | 2.9 | 1.5 | 19.9*
CCOC(=O)c1c(-n2c(C)cc(C=C3C(=O)NC(=S)NC3=O)c2C)sc2c1CCCC2 | 0.6 | 45.7* | nt | -5.8
Cc1cccc(Cn2cc(C=O)c3ccccc32)c1 | 12.2 | -8.2 | -0.4 | 0.9
Oc1c(Cl)c(Cl)c(Cl)c(Cl)c1Cl | 39.9 | 7.0 | 9.1 | 18.8*
N#CCC[C@H]1CC[C@]2(CCCN(Cc3ccccn3)C2)O1 | nt | nt | 1.7 | nt
Nc1c(C(=O)NCCCc2ccccc2)c2nc3ccccc3nc2n1Cc1cccs1 | 22.4 | 15.2 | 8.7 | 21.9*
O=C(NCC1=C(c2ccc3ccccc3c2)C[C@@H]2CC[C@H]1N2Cc1ccco1)c1nccs1 | 7.0 | 1.9 | 5.8 | nt
CN1C2(C)c3ccccc3C1(c1ccccc1)c1ccccc12 | nt | nt | 0.5 | nt
COc1cc(O)c2c(c1)/C=C/C[C@H](O)[C@H](O)[C@@H](O)/C=C/C[C@H](C)OC2=O | nt | nt | 2.2 | nt
O=C(O)c1cccc2c1NC(C(=O)O)C1CC(Sc3ccccc3[N+](=O)[O-])C(Cl)C21 (stereo not drawn) | 8.7 | 13.8 | 99.7* | -15.4
O=C1NC(=O)N(Cc2ccc(F)cc2)C(=O)/C1=C\c1ccc(N2CCCC2)cc1 | -5.0 | 33.5* | 16.9 | 3.2
CCOC(=O)c1c(-n2c(C)cc(/C=C3/C(=O)NC(=O)N(CC)C3=O)c2C)sc2c1CCCC2 | -17.4 | 24.9 | 1.3 | 0.4
CCOc1cc(/C=C2/C(=O)NC(=O)N(c3ccc(CC)cc3)C2=O)ccc1OC(=O)c1cccs1 | -1.1 | 9.3 | nt | 73.8*
O=C(Nc1ccccc1)N1Cc2cc(Br)ccc2-n2nncc2C1 | nt | nt | 1.1 | nt
CCC(NC(=O)OCc1ccccc1)P(=O)(Oc1ccccc1)Oc1ccccc1 (stereo not drawn) | nt | nt | -0.9 | nt
O=c1[nH]c(=O)n(-c2ccccc2Cl)c(O)c1C=NCCN1CCCCC1 | -3.7 | -0.1 | 1.3 | 401.4*
CCOC(=O)CNC(=O)N1Cc2cc(Br)ccc2-n2nncc2C1 | nt | nt | 2.5 | nt
CCN(CC)S(=O)(=O)c1ccc(NN=C(C#N)C#N)cc1 | 1.0 | 3.1 | 28.5 | 13.3*
Cc1ccc2nc(-c3ccc(CN4CCC(n5nnc6ccccc65)CC4)cc3)c(-c3ccccc3)nc2c1 | nt | nt | 10.3 | nt
O=C1NC(=S)NC(=O)C1=Cc1ccc2c(c1)CCN2CCCCl | -4.0 | 52.9* | nt | 0.9
COC(=O)c1c(C)n(Cc2ccccc2)c2ccc(O)cc12 | -1.3 | 5.4 | -1.5 | 14.3*
COc1ccc(Cn2c(O)c(C=NCCN3CCOCC3)c(=O)[nH]c2=O)cc1 | -8.6 | 1.1 | 2.7 | -1.9
CCOc1cc(C=C2C(=O)NC(=S)NC2=O)ccc1O | -5.3 | 0.6 | -0.1 | 0.8
O=C1NC(=S)NC(=O)C1Cc1ccccc1 | -2.2 | -3.5 | 5.4 | 12.6*
SMILES | FAS TE block | NadD inh | rCAG binder | GRIN3A LBD mod
S=C1NC2(CCCCC2)NC12CCCCC2 | -3.1 | -3.0 | 0.0 | 16.4*
COc1cc(OC)c(OC)cc1/C=C1/C(=O)NC(=O)N(Cc2ccccc2)C1=O | -5.0 | -0.5 | 5.3 | 1.8
Cc1cc(C)cc(N2C(=O)NC(=O)/C(=C\c3cccn3-c3ccccc3)C2=O)c1 | -8.2 | 7.8 | 10.5 | 23.9*
c1cncc(-c2ccc3n2Cc2cnnn2-c2ccccc2-3)c1 | nt | nt | -2.1 | nt
CCOC(=O)C(C)Oc1cc(C)cc2oc(=O)c3c(c12)CCCC3 (stereo not drawn) | 23.2 | -8.1 | -0.8 | 15.3*
COc1ccc(-n2nnnc2C(CCc2ccccc2)N2CCC(n3c(=O)[nH]c4ccccc43)CC2)cc1 (stereo not drawn) | 38.2 | 17.5 | 13.8 | nt
COc1ccc2nc(-c3ccc(CN4CCC(n5nnc6ccccc65)CC4)cc3)c(-c3ccccc3)nc2c1 | nt | nt | 10.1 | nt
CCCCCn1c(N)c(C(=O)NCc2cccs2)c2nc3ccccc3nc21 | nt | nt | 7.8 | 9.5
COc1ccc(Cn2c(O)c(/C=N/NC(=O)c3ccccc3)c(=O)[nH]c2=O)cc1 | 4.0 | -0.4 | 29.9 | -7.7
C[C@H]1CNCCN1c1ccc(N2CC[C@@H](O)C2)c(C#N)c1 | nt | nt | 0.9 | nt
CCOC(=O)[C@]12Cc3cc(C)ccc3[C@H]1N(Cc1ccccc1)C(=O)c1ccccc12 | 25.3 | -6.3 | -4.6 | 11.5*

Compound activity (PubChem)
